Compounds with a hit are over-represented: about 10% of the library has one in this group of screens.
KB-3-1 tox: KB-3-1 parental cell cytotoxicity; KB-3-1 viability, CellTiter-Glo ATP luminescence, 72 h; Potency, µM (doses to about 46.1 µM), hits mostly cytotoxic; 400,000 compounds, 1.4% hits; AID 1347075; note: % is set by controls: 0 for no effect and ±100 for the full control effect; nearly all actives have a fitted effect of over 60% in size
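Viability of parental KB-3-1 cells, measured by CellTiter-Glo luminescence, followed a 72 h incubation at 37 °C with pinned compounds in phenol-red-free DMEM containing 10% FBS.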
KB-V1 cytotox: kills drug-selected multidrug resistant KB-V1 cells. AID 1347076. KB-V1 MDR cells viability, CellTiter-Glo, 72 h. Potency, µM (highest dose often 46.1 µM), hits mostly cytotoxic. 400,000 compounds, 3.4% hits; note: % is set by controls: 0 for no effect and ±100 for the full control effect; nearly all actives have a fitted effect of over 60% in size
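Compound-treated KB-V1 multidrug-resistant cells, 72 h, 37 degrees C; viability by CellTiter-Glo. Fitted qHTS curves give the values.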
Gal4-VP16 FLuc: Gal4-VP16 reporter inhibition counter-screen. Drosophila S2 Gal4-VP16 UAS-luciferase, luminescence, 20 h. Potency, µM (highest dose often 53.6 µM), for the others: top-dose activity, negative = inhibition, actives largely listed as inhibitors. 310,000 compounds, 3.5% hits. AID 2546;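 note: Gal4-VP16 expression switched on by copper sulfate through the metallothionein promoter; % is set by controls: 0 for no effect and ±100 for the full control effect; nearly all actives have a fitted effect of over 50% in size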
MCF10A rerep: inducers of DNA re-replication in MCF 10A breast cells; MCF 10A DNA re-replication, Hoechst nuclear intensity, 48 h; Potency, µM (doses to about 46.1 µM), for inactives: top-dose activity, positive = re-replication, usual class: activators; AID 624296; 350,000 compounds, 2.9% hits; note: % of control where 0% means no effect; nearly all actives have a fitted effect of over 50% in size
RORgamma inh: ROR gamma (mouse) transcription inhibition | 310,000 compounds, 5.4% hits | Drosophila S2 Gal4-RORgamma UAS-luciferase reporter, 20 h | Potency, µM (doses to about 53.6 µM), inactives show top-dose activity change, negative = inhibition, actives largely listed as inhibitors | P51450 | AID 2551; note: % is set by controls: 0 for no effect and ±100 for the full control effect; nearly all actives have a fitted effect of over 60% in size
Target sequence (P51450 whole entry, looked up, the tested form may be a part): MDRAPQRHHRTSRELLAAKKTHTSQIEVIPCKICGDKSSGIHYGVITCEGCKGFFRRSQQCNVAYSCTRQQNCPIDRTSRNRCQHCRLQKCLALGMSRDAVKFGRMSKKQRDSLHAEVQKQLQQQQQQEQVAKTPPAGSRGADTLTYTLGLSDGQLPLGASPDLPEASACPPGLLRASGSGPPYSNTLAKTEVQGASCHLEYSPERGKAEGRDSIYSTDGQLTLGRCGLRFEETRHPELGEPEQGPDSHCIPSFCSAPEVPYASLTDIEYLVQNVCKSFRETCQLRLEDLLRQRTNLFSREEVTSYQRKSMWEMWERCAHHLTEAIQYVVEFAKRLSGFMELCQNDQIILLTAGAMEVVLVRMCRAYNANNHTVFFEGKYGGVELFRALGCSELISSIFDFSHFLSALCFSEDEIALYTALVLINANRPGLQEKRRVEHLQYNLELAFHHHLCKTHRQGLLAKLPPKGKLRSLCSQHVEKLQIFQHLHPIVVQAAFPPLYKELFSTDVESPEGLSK
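Using a luciferase readout, inhibitors were identified by reduced reporter activity in Drosophila cells coexpressing a copper-inducible Gal4–ROR gamma fusion and UAS-driven Photinus luciferase, incubated 20 hr after 700 uM copper sulfate.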
SW480 rerep: DNA re-replication induction in SW480 cells. SW480 DNA re-replication, Hoechst DNA content imaging, 48 h. 340,000 compounds, 1.8% hits. Potency, µM (series often up to 46.1 µM), for inactives: at the highest dose re-replication activation, actives largely listed as activators; note: % of control where 0% means no effect; nearly all actives have a fitted effect of over 55% in size
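250 cells/well; 23 nL cpd via pin tool; 48 hr, 37 C, 5% CO2; Hoechst 40 min; imager read of total nuclear intensity, ex 405/em 500-530 nm.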
Numbers without * were called inactive; i = inactive; ? = inconclusive; · = no result shown; [ ] = dose if it differs, or a comment. Calls come from the whole dose curve; as a rule, active = well fitted curve in the direction sought with a large enough effect; inconclusive = small, poorly fitted or top-dose-only effect, or another doubt; inactive = no such curve, though single readings can be large; an effect the other way counts as inactive or inconclusive. Potency is the fitted concentration of half-maximal effect.

SMILES	KB-3-1 tox	KB-V1 cytotox	Gal4-VP16 FLuc	MCF10A rerep	RORgamma inh	SW480 rerep
Cc1ccn2c(Nc3ccccc3C)c(-c3ccccn3)nc2c1	?	?	?	?	14µM*	4%
O=C(O)CC1NCCc2ccccc21 (stereo not drawn)	i	i	0%	-2%	2%	-6%
COc1ccc(-c2cn3nc(N4CCC(C(=O)NCc5cccc(Cl)c5)CC4)sc3n2)cc1	i	i	·	·	·	·
Cc1ccc(-n2ncc(C(=O)Nc3cc(Cl)cc(Cl)c3)c2C2CCNCC2)cc1C	i	i	-14%	?	?	4.6µM*
NS(=O)(=O)c1ccc(NC(=S)NC(=O)c2ccc(Br)o2)cc1	i	i	-18%	0%	-21%	-2%
Cc1cccc(C(=O)CC(=O)c2cc(Cl)ccc2O)c1	?	9.2µM*	?	?	?	17%
Cc1cccc2nc(-c3cccnc3)c(Nc3ccccc3)n12	?	18µM*	1%	-8%	2%	3%
S=C(Nc1ccc2nc(-c3ccccn3)c(-c3ccccn3)nc2c1)N1CCCCC1	i	i	-7%	7%	2%	?
COC(=O)c1ccc(C(=O)OC)c(NC(=S)N2CC(C)CC(C)C2)c1 (stereo not drawn)	i	15µM*	14%	-67%	11µM*	-54%
O=C(Nc1nccs1)c1cn(-c2ccccc2)nc1-c1ccccc1	?	?	?	8%	7.1µM*	23%
COCCn1c(N)c(C#N)c2nc3ccccc3nc21	i	i	0%	?	3%	?
CCCc1nnc(-c2cc(OC)c(OC)c(OC)c2)o1	i	i	-7%	14%	6%	-10%
CC(=O)Oc1c(Br)cc(N(C(C)=O)S(=O)(=O)c2ccccc2)c2ccccc12	?	?	?	16µM*	4%[1.91 µM]	?
CCC(C(=O)Nc1ccccc1)n1nc(-c2cc(C)ccc2C)ccc1=O (stereo not drawn)	i	i	·	·	·	·
CC(C)CCNc1ncnc2c1nnn2Cc1ccccc1Cl	i	13µM*	1%	13%	1%	0%
CCS(=O)(=O)N1CCC(c2nc(-c3ccc(C)cc3)no2)CC1	?	?	-10%	14%	?	-9%
COc1ccc(Cn2c(C)c(C)c(C#N)c2NC(=O)Nc2cccc(C)c2)cc1	i	i	11%	?	-38%	0%
N#CC1=C(c2ccccc2)/C(=C/c2ccccc2)OC1=O	?	?	2.2µM*	6.5µM*	3.5µM*	?
Cc1ccc(C)c(-n2cc[nH]c2=S)c1	i	i	?	-4%	11µM*	-1%
CC(=O)OCC(=O)[C@@]1(O)CCC2C3CCC4=CC(=O)C=CC4(C)C3C(O)C[C@]21C (stereo partly drawn)	·	·	0%	0%	1%	-12%
COc1ccc(C2=NOC(C(=O)N3CCCCCC3)C2)cc1OC (stereo not drawn)	i	18µM*	5%	-7%	4%	-7%
O=C(Nc1ccc(F)cc1)c1nc(S(=O)(=O)Cc2ccccc2)ncc1Cl	5.2µM*	?	7.9µM*	6%	-35%	4%
c1ccc(C(Cc2nc(-c3ccncc3)no2)c2ccccc2)cc1	12µM*	i	10µM*	4%	?	-1%
COc1ccc(-n2c(=O)c3ccc(C(=O)NCc4ccc(C)cc4)cc3n(CC(=O)Nc3cccc(F)c3)c2=O)cc1	i	i	·	·	·	·
CCOCCCNC(=O)c1cc2c(=O)n3cccc(C)c3nc2s1	i	i	2%	21%	-1%	-19%
SMILES	KB-3-1 tox	KB-V1 cytotox	Gal4-VP16 FLuc	MCF10A rerep	RORgamma inh	SW480 rerep
CCN(CC)c1ccc(-c2nc3cnccn3c2NC2CCCC2)cc1	?	i	-16%	16µM*	27%	21µM*
Cc1nc(-c2ccccc2)nc2[nH]c(C(C)C)cc(=O)c12	i	?	-12%	9.2µM*	11%	4%
Cc1ccc2c(c1)C(=O)C(=O)N2CCOc1ccccc1	?	?	10%	19%	5%	4.1µM*
COc1ccc(/C=N/NC(=O)c2cccnc2)c2ccccc12	i	i	-19%	5%	1.3µM*	-3%
O=C(NNC(=O)c1ccccc1OCc1ccccc1)c1ccccc1F	i	i	-14%	3%	-17%	-8%
Cc1sc2nc(-c3ccncc3)[nH]c(=O)c2c1-c1ccccc1	·	·	7%	0%	18%	0%
COc1ccc2c(C)cc(=O)oc2c1	i	i	-2%	-3%	8%	?
CCCCC(=O)NC(c1ccc(N(CC)CC)cc1)c1ccc2cccnc2c1O (stereo not drawn)	4.6µM*	?	2.8µM*	?	2.2µM*	?
Cc1nc(Nc2ccccc2)sc1C	i	i	13µM*	3%	3.5µM*	?
Cc1ccc(CCNC(=O)c2cccc(N3CCCC3=O)c2)cc1	i	i	0%	2%	6%	2%
Fc1cccc(F)c1/C=C/c1ccc2ccccc2n1	i	?	?	3%	?	·
CN(C)Cc1ccccc1-c1cc(Nc2ccccc2)ncn1	·	·	2%	·	-2%	·
CC(C)CC(=O)NCC(c1ccc2c(c1)OCO2)N1CCN(c2ccccc2F)CC1 (stereo not drawn)	i	i	·	·	·	·
CCNC(=O)C1(C)CCCN(Cc2cc3ccccc3o2)C1 (stereo not drawn)	i	i	·	·	·	·
CCOc1ccc(/C=N/Nc2ccc(Cl)nn2)c(O)c1	?	?	2µM*	?	1.6µM*	0.18µM*
CCOc1ccc(OCc2ccc(C(=O)N/N=C(\C)c3ccccn3)cc2)cc1	?	?	5%	?	0.11µM*	?
COc1ccccc1CNC(=O)[C@@H](NC(=O)C1CCN(C(=O)[C@@H]2CCCN2C(=O)OC(C)(C)C)CC1)C(C)C	i	i	12%	14%	7.9µM*	-1%
